Source: PubChem BioAssay (National Center for Advancing Translational Sciences (NCATS))
Most compounds without a hit are left out; they make up all but 0.66% or so of the library.
Rango-impB inh – Rango-importin beta binding inhibition; Potency, µM (titrated, usually from 92.2 µM); Rango CFP/YFP FRET sensor + importin beta, 45 min; hit rate 0.031% among 340,000; note: nearly all actives have a fitted effect of over 15% in size
Target sequence (Q14974 whole entry, looked up): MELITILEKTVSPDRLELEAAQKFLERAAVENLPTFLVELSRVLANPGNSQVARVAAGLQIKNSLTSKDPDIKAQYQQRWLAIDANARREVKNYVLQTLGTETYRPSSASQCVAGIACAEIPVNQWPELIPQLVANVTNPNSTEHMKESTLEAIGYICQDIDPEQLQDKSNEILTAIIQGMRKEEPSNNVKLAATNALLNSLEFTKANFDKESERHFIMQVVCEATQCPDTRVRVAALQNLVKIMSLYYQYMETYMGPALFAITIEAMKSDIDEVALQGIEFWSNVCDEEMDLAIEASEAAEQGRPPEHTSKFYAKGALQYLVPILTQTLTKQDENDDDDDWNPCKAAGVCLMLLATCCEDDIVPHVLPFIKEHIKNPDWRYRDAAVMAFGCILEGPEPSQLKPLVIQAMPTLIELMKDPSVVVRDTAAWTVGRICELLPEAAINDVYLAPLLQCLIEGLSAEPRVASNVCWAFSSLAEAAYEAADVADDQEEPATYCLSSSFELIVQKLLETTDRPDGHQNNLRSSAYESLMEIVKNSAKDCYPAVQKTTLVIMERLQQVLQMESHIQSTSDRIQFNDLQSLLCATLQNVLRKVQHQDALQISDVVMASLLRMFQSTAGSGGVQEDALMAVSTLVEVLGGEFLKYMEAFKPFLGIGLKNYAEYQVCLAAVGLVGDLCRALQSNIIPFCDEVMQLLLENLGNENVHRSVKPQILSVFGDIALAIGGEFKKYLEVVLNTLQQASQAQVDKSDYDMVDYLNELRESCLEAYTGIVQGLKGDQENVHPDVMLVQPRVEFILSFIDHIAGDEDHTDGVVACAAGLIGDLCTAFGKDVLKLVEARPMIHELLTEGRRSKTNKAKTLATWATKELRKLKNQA
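FRET biosensor (snurportin 1 IBB flanked by EYFP and cerulean), 50 nM, with compound 5 min, then 0.125 microM importin beta in PBS, 1 mM DTT, 0.02% Tween-20, 0.1% BSA. CFP/YFP ratio read after 45 min at room temperature; pre-read flags interference.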
gsp antagonist – antagonizes gsp, the McCune-Albright syndrome mutation | gsp-mutant cells, cAMP HTRF, 30 min | Potency, µM (titrated, usually from 76.9 µM), usual class: inhibitors | hit rate 0.4% among 340,000; calls by dose curve; cell line not stated here;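 note: intracellular cAMP measured with PDE inhibitor Ro 20-1724 present during compound exposure; nearly all actives have a fitted effect of over 65% in size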
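HTRF cAMP read-out (cAMP-d2 plus anti-cAMP antibody-K in lysis buffer, 30 min RT). Before lysis, cells are exposed to compounds with […] for 30 min at 37C in DPBS containing Ca/Mg, BSA and Tween 20.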
Rango dissoc inh – prevents RanGTP from dissociating the Rango-importin beta complex. O95149+P62826. Biochemical FRET Rango-importin beta, RanGTP-induced dissociation. Potency, µM (doses to about 46.1 µM). hit rate 0.071% among 340,000; note: nearly all actives have a fitted effect of over 45% in size
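Compounds preincubate 5 min with complex of recombinant Rango and importin beta in PBS with 1 mM DTT. Ran (0.6 uM) loaded with 2 mM GTP plus 0.2 uM RCC1 starts dissociation; FRET is recorded 45 min later.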
gsp agonist – agonists of gsp mutant (McCune-Albright syndrome). gsp mutant cells, cAMP HTRF, 30 min. Potency, µM (titrated, usually from 76.9 µM), most hits filed as activators. hit rate 0.13% among 340,000. AID 624287; active = well fitted activation curve with a large enough effect; inconclusive = small, poorly fitted or top-dose-only effect, or another doubt; inactive = no such curve, though single readings can be large or run the other way; cell line not stated here;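 note: phosphodiesterase inhibitor Ro 20-1724 added with compounds to block cAMP breakdown; nearly all actives have a fitted effect of over 60% in size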
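Cells in DMEM/10% FBS with G418 were pretreated with compounds in DMSO plus […] (300 uM stock) for 30 min at 37C. cAMP was measured by HTRF (cAMP-d2 plus anti-cAMP antibody-K) after 30 min at room temperature.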
Hits are given with their value; [ ] = dose if it differs, or a comment. Unless noted, calls come from the whole dose curve.

How did Cc1nc(SCC(=O)Nc2cccc(S(=O)(=O)N3CCOCC3)c2)nc(C)c1C do in these assays?
Rango-impB inh: inactive; gsp antagonist: inactive; Rango dissoc inh: inactive; gsp agonist: inconclusive

How did COc1ccc(NC(=O)CSc2nnc(Cc3cccs3)n2-c2ccc(C)cc2)cc1 do in these assays?
Rango-impB inh: inactive; gsp antagonist: 32µM; Rango dissoc inh: inactive; gsp agonist: inactive

What do the screens show for `Cc1ccc(-c2nnc(N3CCN(C(=O)c4cccs4)CC3)c3ccccc23)cc1`?
Rango-impB inh: inactive; gsp antagonist: 45µM; Rango dissoc inh: inactive; gsp agonist: inactive

Results for O=C(CCc1nc2ccccc2c(=O)[nH]1)N1CCN(C/C=C/c2ccccc2)CC1 ?
Rango-impB inh: inactive; gsp antagonist: 22µM; Rango dissoc inh: inactive; gsp agonist: inactive

Results for Cc1cccc(NC(=O)CN2CCN(C(=O)c3ccc(-c4nc5ccccc5s4)o3)CC2)c1C ?
Rango-impB inh: inconclusive; gsp antagonist: inconclusive; Rango dissoc inh: inactive; gsp agonist: inactive[15.4 µM]

Results for COc1ccc(-n2c(C)cc(C(=O)COC(=O)c3ccc(O)cc3O)c2C)cc1 ?
Rango-impB inh: inactive; gsp antagonist: 31.6µM; Rango dissoc inh: inactive; gsp agonist: inactive

How did CCCCNc1nc2c(S(=O)(=O)c3ccccc3)nnn2c2ccccc12 do in these assays?
Rango-impB inh: inactive; gsp antagonist: inactive; Rango dissoc inh: inactive; gsp agonist: 22µM

Results for COc1ccc(NC(=O)c2cc3c(-c4ccc(OC)c(OC)c4)nn(C)c3s2)cc1OC ?
Rango-impB inh: inactive; gsp antagonist: inactive; Rango dissoc inh: inactive; gsp agonist: inactive

What do the screens show for `Cc1ccc(C(=O)N2CCN(c3ccc(F)cc3)CC2)cc1S(=O)(=O)N1CCCCC1`?
Rango-impB inh: inactive; gsp antagonist: inactive; Rango dissoc inh: inactive; gsp agonist: inactive

What do the screens show for `Cc1cc(C)cc(NC(=O)/C=C/c2ccc([N+](=O)[O-])s2)c1`?
Rango-impB inh: inconclusive; gsp antagonist: inactive; Rango dissoc inh: 1.03µM; gsp agonist: inactive

How did CCS(=O)(=O)Nc1ccc(C2=NN(C(=O)c3ccccc3)C(c3cccs3)C2)cc1 (stereo not drawn) do in these assays?
Rango-impB inh: inactive; gsp antagonist: 28.2µM; Rango dissoc inh: inactive; gsp agonist: inactive

What do the screens show for `CC(=O)c1c(C)[nH]c(C(=O)OCc2csc(CC(=O)Nc3ccccc3C)n2)c1C`?
Rango-impB inh: inactive; gsp antagonist: 25.1µM; Rango dissoc inh: inactive; gsp agonist: inconclusive

How did Cc1cc(C(=O)COC(=O)c2ccc(O)cc2O)c(C)n1-c1ccccc1 do in these assays?
Rango-impB inh: inactive; gsp antagonist: inconclusive; Rango dissoc inh: inactive; gsp agonist: inactive

How did O=C(Nc1ccc(Cl)c(Cl)c1)c1cccc(S(=O)(=O)NCc2cccnc2)c1 do in these assays?
Rango-impB inh: inactive; gsp antagonist: 28µM; Rango dissoc inh: inactive; gsp agonist: inactive[15.4 µM]

Results for O=C(NC1CC1)c1cccc(Nc2ccc(-c3ccc4c(c3)OCCO4)nn2)c1 ?
Rango-impB inh: inactive; gsp antagonist: 31.6µM; Rango dissoc inh: inactive; gsp agonist: inactive

How did CCOC(=O)N1CCN(CC(=O)Nc2nccs2)CC1 do in these assays?
gsp agonist: inactive

Results for O=C(C[C@H]1C[C@@H]2c3cc(NC(=O)Nc4ccccc4)ccc3O[C@@H]2[C@@H](CO)O1)NCC1CC1 ?
gsp agonist: inactive

What do the screens show for `CCN(CC)S(=O)(=O)c1ccc(OC)c(NC(=O)COc2ccc3c(C)cc(=O)oc3c2)c1`?
Rango-impB inh: inactive; gsp antagonist: inactive; Rango dissoc inh: inactive; gsp agonist: 8.9µM

How did Cc1ccc(-c2nnc(Nc3ccc4c(c3)OCO4)c3ccccc23)cc1S(N)(=O)=O do in these assays?
Rango-impB inh: inactive; gsp antagonist: 28µM; Rango dissoc inh: inactive; gsp agonist: inactive[15.4 µM]

How did COC(=O)C(C(=O)OC)=C(/C=C/C=C/N(C)C)N(C)C do in these assays?
Rango-impB inh: inconclusive; gsp antagonist: inactive; Rango dissoc inh: 9.2µM; gsp agonist: inactive

How did COc1ccc(-c2nn(C)c3sc(C(=O)NCc4ccco4)cc23)cc1OC do in these assays?
Rango-impB inh: inactive; gsp antagonist: inactive; Rango dissoc inh: inactive; gsp agonist: 12.6µM

Results for COc1cccc(C(=O)C2CCCN(C(=O)CCc3scnc3C)C2)c1 (stereo not drawn) ?
Rango-impB inh: inactive; gsp antagonist: inactive; Rango dissoc inh: inactive; gsp agonist: inactive[15.4 µM]

Results for COc1ncnc2c1ncn2CCCNCc1ccccn1 ?
gsp agonist: inactive

Results for CCOC(=O)c1c(C)[nH]c(=S)c(C#N)c1-c1ccc(OC)cc1 ?
Rango-impB inh: inconclusive; gsp antagonist: inactive; Rango dissoc inh: inactive; gsp agonist: inactive
